Experimental findings from ChEMBL document CHEMBL3433997, “St. Jude Leishmania screening dataset” (2016) are described below.

Format in all cases: functional
Test [1] deals with Solute carrier family 2, facilitated glucose transporter member 1 (Homo sapiens) (UniProt P11166). The test can be described thus: ST_JUDE_LEISH: Cytotoxicity at 2uM final concentration against transgenic Leishmania Mexicana promastigotes LmGLUT1 that are glucose transport deficient and complemented with the human glucose transporter GLUT1. Activity is measured by DNA content using SYBR green in vitro.
Sequence of Solute carrier family 2, facilitated glucose transporter member 1 (Homo sapiens) (P11166 whole entry): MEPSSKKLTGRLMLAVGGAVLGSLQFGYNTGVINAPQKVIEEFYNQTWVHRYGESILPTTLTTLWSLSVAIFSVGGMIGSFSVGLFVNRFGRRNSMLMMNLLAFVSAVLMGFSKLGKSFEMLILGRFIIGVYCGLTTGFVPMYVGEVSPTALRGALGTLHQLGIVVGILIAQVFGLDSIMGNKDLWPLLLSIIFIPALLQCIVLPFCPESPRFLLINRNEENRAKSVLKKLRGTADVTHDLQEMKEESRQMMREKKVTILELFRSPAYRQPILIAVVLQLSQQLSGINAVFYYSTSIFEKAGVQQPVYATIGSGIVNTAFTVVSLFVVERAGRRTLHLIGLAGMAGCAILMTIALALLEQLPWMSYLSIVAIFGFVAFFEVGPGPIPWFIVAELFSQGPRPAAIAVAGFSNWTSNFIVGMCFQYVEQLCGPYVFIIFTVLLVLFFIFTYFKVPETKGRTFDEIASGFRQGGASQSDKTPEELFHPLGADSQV

The target of test [2] is Hexose transporter 1 (Plasmodium falciparum) (UniProt O97467). In words: ST_JUDE_LEISH: Cytotoxicity at 2uM final concentration against transgenic Leishmania Mexicana promastigotes LmPfHT that are glucose transport deficient and complemented with the Plasmodium falciparum hexose transporter. Activity is measured by DNA content using SYBR green in vitro.
The target of test [3] is Glucose transporter (Leishmania mexicana) (UniProt O61059). The test can be described thus: ST_JUDE_LEISH: Cytotoxicity at 2uM final concentration against transgenic Leishmania Mexicana promastigotes LmGT2 that are glucose transport deficient and complemented with the L. Mexicana glucose transporter 2. Activity is measured by DNA content using SYBR green in vitro.

With `Nc1ncc(-c2ccc3[nH]ccc3c2)c2ccc(-c3ccncc3)cc12`, the inhibition turned out to be 10% in test [1], 10.2% in test [2] and 9.5% in test [3].
For `COc1ccccc1CCNc1nc(C)cc(N[C@@H](Cc2ccccc2)C(=O)NCc2cccc(F)c2)n1` the same measures were 5.91%, 1.53% and 5.51%.
Consider `COc1ccc(C=NN=c2cc[nH]c3ccccc23)c2ccccc12`, for which the figures for the inhibition in test [1], in test [2] and in test [3] were 2.52%, 7.49% and 5.88%, respectively.
For `COc1ccc(-c2ccc(CNCc3ccc(F)cc3)cc2)cc1S(=O)(=O)NCCN1CCCC1` the same measures were 0.67%, 1.06% and 3.23%.
For `Cn1cncc1C(=O)Nc1ccc(-c2ccc(-c3nc4cc(C(F)(F)F)ccc4[nH]3)cc2)cc1` the same measures were 20.8%, 15% and 4.64%.
With `COCCOc1ccc(Nc2nccc(-c3c(-c4cccc(NC(=O)c5c(F)cccc5F)c4)nn4ccccc34)n2)cc1Cl`, the inhibition in test [1] came out at 13.5%; in test [2], 11.1%; in test [3], 2.52%.
The like results for `O=C(Nc1ccccc1O)c1ccc(Oc2cccc(C(=O)Nc3ccccc3O)c2)cc1` were, in that order, 3.99%, 4.01% and 1.13%.
In the case of `O=C(c1ccc2ccccc2n1)N1CCCc2cc(Br)ccc21`, the inhibition in test [1] came to 8.95%; in test [2], 1.96%; in test [3] it was 0.16%.
The like results for `N#Cc1ccc(CN2CCC(Oc3ccc(NC(=O)c4cccs4)cc3Cl)C2)cc1` (configuration not stated) were, in that order, -0.24%, 3.89% and -0.2%.
For `O=C(/C=C/c1ccc(Cl)c(Cl)c1)NCCCCCCN1CCCN(C(=O)Nc2cccc(Cl)c2)CC1` the same measures were -1.03%, 0.08% and -2.92%.
Consider `CS(=O)(=O)c1ccc2c(c1)CCN(CCC1CCC(NC(=O)c3cc4cccc(Br)c4[nH]3)CC1)CC2` (configuration not stated), for which the inhibition is 2.5% in test [1], 2.78% in test [2] and 1.11% in test [3].
Take `Cc1nc(-c2nc(NCc3ccccn3)ncc2-c2ccsc2)sc1C`: the inhibition in test [1] worked out at 6.64%; in test [2], 5.22%; in test [3], 5.82%.
Consider `CNc1ccc(CNCc2cccc(-c3ccc(-c4nc5ccccc5[nH]4)cc3)c2)cc1`, for which the results for the inhibition in test [1], in test [2] and in test [3] were 0.78%, -1.69% and -1.34%, respectively.
The like results for `O=C(COc1ccc(Cl)c(Cl)c1)NCCCCCN1CCCN(C(=O)Nc2ccc(Cl)c(Cl)c2)CC1` were, in that order, 4.35%, 3.1% and 2.27%.
For the compound `COc1ccc(-c2cnc(N)c(-c3ccc(C(N)=O)cc3)c2)cc1OC`, the results for the inhibition in test [1], in test [2] and in test [3] were 3.97%, 3.4% and 5.07%, respectively.
For `CN(C)CCN(Cc1ccccc1-c1ccc(CNCCc2ccccc2)cc1)C(=O)c1ccccc1`, the inhibition amounted to 3.46% in test [1], 2.83% in test [2] and 3.1% in test [3].
`Nc1ccc2[nH]cc(C3CCN(CC4CCC(NC(=O)/C=C/c5ccccc5Cl)CC4)CC3)c2n1` (configuration not stated): the inhibition worked out at 3.23% in test [1], 3.23% in test [2] and 2.48% in test [3].
On to `CC(Oc1cc(-n2cnc3ccc(NC(=O)CCN4CCCCC4)cc32)sc1C(N)=O)c1ccccc1Cl` (configuration not stated), for which the inhibition in test [1] amounted to 16.8%; in test [2], 9.84%; in test [3], 6.83%.
For `OC(CNc1ccnc(Nc2cccc(OCCCN3CCOCC3)c2)n1)c1ccccc1` (configuration not stated) the same measures were 0.76%, 0.43% and -0.96%.
The like results for `Cc1cc(NC(=O)c2coc3cc(F)c(N4CC(C)N(C)C(C)C4)cc23)ccc1-n1ccnc1` (configuration not stated) were, in that order, 2.32%, 1.16% and -1.58%.
As for `O=C(Nc1nc2cc(S(=O)(=O)NCCc3ccc(F)cc3)ccc2n1CCCn1ccnc1)c1ccc(Cl)cc1`, the inhibition came out at 1.74% in test [1], 2.83% in test [2] and 1.86% in test [3].
With `Cc1c(C(=O)Nc2cc(Sc3ccc(F)cc3)cc([N+](=O)[O-])c2)sc2ncn(Cc3ccccc3F)c(=O)c12`, the inhibition came out at 9.44% in test [1], 9.11% in test [2] and 8.4% in test [3].
For `Nc1nc(N)c2nc(C3CC=CCC3)c(N)nc2n1` (configuration not stated) the same measures were 2.95%, 3.81% and -0.04%.
Take `C=CCOC(=O)O[C@@H]1[C@@H](OC(=O)OCC=C)[C@@H](OC)O[C@H](COC(c2ccccc2)(c2ccccc2)c2ccccc2)[C@H]1OC(=O)OCC=C`: the inhibition in test [1] is 4.46%; in test [2] it was 3.53%; in test [3], 4.42%.
For `N#Cc1ccc2c(c1)CCN(CCC1CCC(NC(=O)Nc3cnc4ccccc4c3)CC1)C2` (configuration not stated) the same measures were 2.8%, 3.15% and 2.03%.
Turning to `COc1ccc(C(=O)Nc2ccc(-c3nc4cc(C)ccc4[nH]3)cc2)cc1OC`, the results for the inhibition in test [1], in test [2] and in test [3] were 3.99%, 2.08% and 3.84%, respectively.
`COc1ccc(NS(=O)(=O)c2ccc(C(=O)Nc3ccc(OC(F)(F)F)cc3)cc2)cc1N1CCN(CC2CC2)CC1`: the inhibition came to 6.41% in test [1], 5.3% in test [2] and 4.14% in test [3].
In the case of `c1cc(-c2ccc(CN3CCN(c4ccncc4)CC3)cc2)cc(-c2nc3ccccc3[nH]2)c1`, the inhibition turned out to be 1.81% in test [1], 3.51% in test [2] and 2.1% in test [3].
For `Cc1ccc(C(=O)Nc2ccc(F)cc2)cc1-c1nc(NC2CC(C)(C)NC(C)(C)C2)nc2c1ccc(=O)n2-c1c(F)cccc1F` the same measures were 4.77%, 3.62% and 2.81%.
The like results for `CN1CCC(C(=O)N(Cc2ccc(-c3ccc(CNCCc4ccccc4)cn3)cc2)C2CCN(Cc3ccccc3)CC2)CC1` were, in that order, 0.71%, 1.1% and -0.74%.
The like results for `CCCCCn1c(Sc2ccc(C#N)c([N+](=O)[O-])c2)nnc1-c1cccc(Cl)c1` were, in that order, 5.58%, 6.17% and -0.77%.
Consider `COc1ccc(Cn2c(Nc3cccc(C(F)(F)F)c3)nc3ccc(C(=O)NCCN4CCCC4)cc32)cc1Cl`, for which the inhibition in test [1] worked out at 8.87%; in test [2], 6.74%; in test [3] it was 14.2%.
The like results for `Cc1ccc(-n2cc(CNCCCn3ccnc3)c(-c3cccc(C)c3)n2)cc1` were, in that order, 4.3%, 6.62% and 3.71%.
`COc1ccc(CNCc2cccc(-c3cccc(-c4nc5cc(C(F)(F)F)ccc5[nH]4)c3)c2)cc1`: the results for the inhibition in test [1], in test [2] and in test [3] were 5.4%, 4.65% and 3.48%, respectively.
